Here are results for 15 molecules from PubChem BioAssay (NCATS).

Values without a mark were called inactive. Inconclusive results are not listed. The source made the active and inactive calls. Unless noted, the call rests on the fitted dose curve; in most records, active means well fitted curve in the direction sought with a large enough effect; inconclusive means small, poorly fitted or top-dose-only effect, or another doubt; inactive means no such curve, though single readings can be large; an effect the other way counts as inactive or inconclusive.

Assay [1] is described as follows: Confirmation and Secondary Assay for Modulators of Hemoglobin Beta Chain Splicing at IVS2 705 locus (AID 930).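 Further: HeLa cells stably expressing the EGFP-705 splicing reporter; GFP fluorescence per well restored by corrected splicing of the IVS2-705 intron in EGFP; series mostly up to about 46 µM.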 The procedure, abridged:
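Splice-correction reporter: EGFP cDNA split by beta-globin intron 2 bearing the 705 mutation, stably in HeLa. Compound incubation 2 days, 37C; fluorescent objects 5-250 µm summed per well.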

The nature of assay [2]: Cell Viability - LYMP2-001 (AID 921). Further: nearly all actives have a fitted effect of over 70% in size. Further: potency means the concentration at half of the fitted maximal effect. The procedure, abridged:
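A lymphoblastoid cell line of human origin was treated with library compounds across a concentration series for 24 hours, and viable cell number was estimated from ATP-driven luciferase light output. Hill modeling gave AC50.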

The nature of assay [3]: MultiTox-Fluor Cytotoxicity Assay - LYMP1-001 - Dead Cells (AID 946). Further: potency means the concentration at half of the fitted maximal effect. The procedure, abridged:
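In this qHTS, 15 uM tetraoctylammonium bromide defined 100% and DMSO defined basal activity. Lymphoblastoid cells (LYMP1-001, 2500 per well) received compound for 16 hr at 37 C before a fluorogenic dead-cell substrate readout at 485/520 nm.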

Assay [4] in a line: MultiTox-Fluor Cytotoxicity Assay - LYMP1-001 - Live Cells (AID 947).
The nature of assay [5]: Cell Viability - LYMP1-002 - Assay at 16 hr (AID 948). Further: potency means the concentration at half of the fitted maximal effect. The procedure, abridged:
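In this qHTS, lymphoblastoid LYMP1-002 cells (human) receive compounds for 16 hr at 37 C. Viability is taken from CellTiter-Glo ATP luminescence, and AC50 derives from standard Hill fits.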

The nature of assay [6]: MultiTox-Fluor Cytotoxicity Assay - LYMP1-002 - Live Cells (AID 955). Further: potency means the concentration at half of the fitted maximal effect. The procedure, abridged:
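Human lymphoblastoid LYMP1-002 cells, 2500/well in complete medium, rested 5 hr at 37 C, then exposed to compounds for 16 hr at 37 C. Live-cell protease cleavage of GF-AFC read by fluorescence (Ex/Em 405/510) after 60 min at room temperature; AC50 from Hill fits.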

Assay [7] can be described thus: MultiTox-Fluor Cytotoxicity Assay - LYMP1-003 - Dead Cells (AID 961). Further: nearly all actives have a fitted effect of over 70% in size. Further: potency means the concentration at half of the fitted maximal effect. The procedure, abridged:
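Acute toxicity is scored as increased dead-cell protease activity in human lymphoblastoid LYMP1-003 cells after 16 h compound exposure in complete culture medium. Activity is normalized to DMSO basal and 15 uM tetraoctylammonium bromide as full response.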

The nature of assay [8]: MultiTox-Fluor Cytotoxicity Assay - LYMP1-003 - Live Cells (AID 962).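 Further: cytotoxic hits lower the live-cell protease signal.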 The procedure, abridged: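 LYMP1-003 human lymphoblastoid cells (2500/well) in complete medium were preincubated 5 hr at 37 C, then exposed to compounds for 16 hr at 37 C. Live-cell protease cleavage of GF-AFC read by fluorescence (Ex/Em 405/510); AC50 from Hill fits.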
A short description of assay [9]: Cell Viability - LYMP1-003 - Assay at 24 hr (AID 963). Further: potency means the concentration at half of the fitted maximal effect. The procedure, abridged:
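Human lymphoblastoid LYMP1-003 cells (2500/well) were rested 5 hr at 37 C, then exposed to compounds in complete medium for 24 hr at 37 C. Cellular ATP was quantified by CellTiter-Glo luminescence, and AC50 values came from Hill fits of concentration-response data.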

A short description of assay [10]: Cell Viability - LYMP1-003 - Assay at 40 hr (AID 964). Further: nearly all actives have a fitted effect of over 60% in size. Further: potency means the concentration at half of the fitted maximal effect. The procedure, abridged: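 Human lymphoblastoid LYMP1-003 cells, 2500/well in complete medium, rested 5 hr at 37 C, then exposed to compounds for 40 hr at 37 C. Viability read as intracellular ATP by CellTiter-Glo luminescence; AC50 from Hill fits of concentration-response data.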
The nature of assay [11]: Cell Viability - LYMP2-004 (AID 966). Further: nearly all actives have a fitted effect of over 65% in size. Further: potency means the concentration at half of the fitted maximal effect. The procedure, abridged: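 Human lymphoblastoid cells (2500/well) in complete medium were treated with compounds for 24 hr at 37 C, then intracellular ATP was measured by CellTiter-Glo luminescence. AC50 values came from Hill-equation fits of concentration-response data.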
Assay [12] in a line: Cell Viability - LYMP2-005 (AID 967). Further: series mostly up to about 92 µM. The procedure, abridged:
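Luciferase-based ATP quantitation served as the viability measure in human lymphoblastoid LYMP2-005 cells exposed to test compounds for 24 h at 37 C in complete culture medium. Potency (AC50) was obtained by fitting concentration-response curves with the Hill equation.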

Assay [13] can be described thus: Cell Viability - LYMP2-009 (AID 968). Further: nearly all actives have a fitted effect of over 55% in size. Further: potency means the concentration at half of the fitted maximal effect.
Assay [14] in a line: Cell Viability - LYMP2-011 (AID 969). Further: nearly all actives have a fitted effect of over 60% in size. Further: potency means the concentration at half of the fitted maximal effect. The procedure, abridged:
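Human lymphoblastoid cells (2500/well) were plated in complete medium, preincubated 5 hr at 37 C, then exposed to compounds for 24 hr at 37 C. Intracellular ATP was read by CellTiter-Glo luminescence, and AC50 came from Hill-equation concentration-response fits.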

Assay [15] can be described thus: MultiTox-Fluor Cytotoxicity Assay - LYMP1-002 - Dead Cells (AID 960). Further: nearly all actives have a fitted effect of over 60% in size. Further: potency means the concentration at half of the fitted maximal effect. The procedure, abridged: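 Human lymphoblastoid cells (LYMP1-002), 2500/well in complete medium, were exposed to compounds for 16 hr at 37 C. Dead-cell protease activity was read as bis-AAF-R110 fluorescence (Ex/Em 485/520), normalized to DMSO and 15 uM tetraoctylammonium bromide; AC50 from Hill fits.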

In assay [16] the target is Pyruvate kinase (Leishmania mexicana) (UniProt Q27686). Briefly: qHTS Validation Assay for Inhibitors of Leishmania Mexicana Pyruvate Kinase (AID 945). The procedure, abridged:
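The enzyme is a highly purified E451W mutant of LmPYK used at 0.2 nM. It converts 0.5 mM PEP and 0.1 mM ADP over 1 h at room temperature; product ATP is quantified by luciferase luminescence relative to DMSO controls.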

Assay [17] deals with Pyruvate kinase PKM (Homo sapiens) (UniProt P14618). In words: qHTS Assay for Activators of Human Muscle Pyruvate Kinase (AID 954; active means well fitted curve in the direction sought with a large enough effect, not every such curve was filed as active). The procedure, abridged:
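Enzyme was run at intermediate activity so both inhibitors and activators could be detected. ATP formed from ADP and PEP by 0.1 nM human PKM2 during a 1 h room-temperature incubation was quantified by coupled luciferase luminescence.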

Sequence of Pyruvate kinase (Leishmania mexicana) (Q27686 2-499 E452W): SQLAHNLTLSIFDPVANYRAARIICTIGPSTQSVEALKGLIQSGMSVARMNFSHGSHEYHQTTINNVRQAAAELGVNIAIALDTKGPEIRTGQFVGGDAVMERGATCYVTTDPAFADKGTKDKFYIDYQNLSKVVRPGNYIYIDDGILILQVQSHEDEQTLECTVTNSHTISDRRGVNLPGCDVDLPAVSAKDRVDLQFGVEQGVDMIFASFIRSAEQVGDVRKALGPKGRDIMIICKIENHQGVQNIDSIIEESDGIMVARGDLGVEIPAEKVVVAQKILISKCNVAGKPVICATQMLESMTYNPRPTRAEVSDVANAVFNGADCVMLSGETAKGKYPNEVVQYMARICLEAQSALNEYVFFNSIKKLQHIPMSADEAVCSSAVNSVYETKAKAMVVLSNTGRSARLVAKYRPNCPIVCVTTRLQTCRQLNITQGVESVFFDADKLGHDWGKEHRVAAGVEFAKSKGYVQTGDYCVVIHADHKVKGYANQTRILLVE
Sequence of Pyruvate kinase PKM (Homo sapiens) (P14618 whole entry, looked up): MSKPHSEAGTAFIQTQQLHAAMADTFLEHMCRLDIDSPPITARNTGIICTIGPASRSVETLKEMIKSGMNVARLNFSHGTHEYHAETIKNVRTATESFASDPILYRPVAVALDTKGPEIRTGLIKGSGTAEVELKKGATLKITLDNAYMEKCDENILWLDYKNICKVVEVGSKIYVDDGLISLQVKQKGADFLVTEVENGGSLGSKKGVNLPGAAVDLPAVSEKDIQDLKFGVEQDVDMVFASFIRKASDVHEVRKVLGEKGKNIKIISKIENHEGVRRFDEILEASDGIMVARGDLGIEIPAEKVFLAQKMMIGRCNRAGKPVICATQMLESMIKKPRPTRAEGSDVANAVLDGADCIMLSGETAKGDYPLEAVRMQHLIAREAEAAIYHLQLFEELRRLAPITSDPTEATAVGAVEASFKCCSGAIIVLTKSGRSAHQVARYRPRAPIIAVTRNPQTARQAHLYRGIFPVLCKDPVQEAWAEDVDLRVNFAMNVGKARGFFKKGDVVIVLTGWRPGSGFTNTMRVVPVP

Consider `N#Cc1ccc2c(c1)N(CCCN1CCC(O)CC1)c1ccccc1S2`, for which the Potency result in assay [1] is “inactive”.

Regarding `CCCc1nc(C(C)(C)O)c(C(=O)OCc2oc(=O)oc2C)n1Cc1ccc(-c2ccccc2-c2nn[nH]n2)cc1`, the Potency entry in [1] is “inactive”.

As for `O=C(O)[C@H]1C(=CCO)O[C@H]2CC(=O)N12`, the Potency entry in [1] was “inactive”.

For `CC(=O)N=c1sc(S(N)(=O)=O)nn1C`, the Potency entry in [1] was “inactive”.

`CCOC(=O)C1=C(COCCN)NC(C)=C(C(=O)OC)C1c1ccccc1Cl` (stereo not drawn): in assay [1], the Potency entry is “inactive”.

On to `CC(=O)Oc1cccc2c1C(=O)c1c(OC(C)=O)cc(C(=O)O)cc1C2=O`, for which the Potency result in assay [1] is “inactive”.

As to `OB(O)O`, the Potency entry in assay [2], in assay [3], in assay [5], in assay [6], in [7] and in assay [9] was “inactive” in each case. Further, the Potency entry in assay [10], in [11], in assay [12], in assay [13] and in [14] was “inactive” throughout. The molecule was called inactive in [4] and in [8].

Turning to `CC/C=C\C/C=C\C/C=C\CCCCCCCC(=O)O`, the Potency entry in assay [3], in assay [5], in assay [6], in assay [15], in assay [7] and in assay [9] was “inactive” throughout. Further, the molecule was classed as inactive in [8]. The Potency in assay [13] is 50.1 µM (active).

As for `CN1CCc2c(c3ccccc3n2Cc2ccccc2)C1`, the Potency entry in assay [1] was “inactive”.

In the case of `C[C@H]1O[C@@H](O[C@H]2[C@@H](O)C[C@H](O[C@H]3[C@@H](O)C[C@H](O[C@H]4CC[C@@]5(C)[C@H](CC[C@@H]6[C@@H]5C[C@@H](O)[C@]5(C)[C@@H](C7=CC(=O)OC7)CC[C@]65O)C4)O[C@@H]3C)O[C@@H]2C)C[C@H](O)[C@@H]1O`, the Potency is 0.316 µM (active) in assay [2]; 0.794 µM (active) in assay [3]; 0.199 µM (active) in [5]; 0.501 µM (active) in [6]; 1.58 µM (active) in [7]; 0.251 µM (active) in [9]. Further, in [10], the Potency was 0.158 µM (active).

Turning to `CC(C)(C)CC(C)(C)c1ccc(OCCO)cc1`, the Potency entry in assay [3], in assay [5], in assay [6], in [15], in assay [7] and in assay [9] was “inactive” each time. In addition, the Potency entry in assay [10], in [11], in assay [12], in assay [13] and in assay [14] was “inactive” throughout. The result in [4] and in assay [8] was inactive.

Take `C=C1C(CCl)(CCl)C2(Cl)C(Cl)C(Cl)C1(Cl)C2(Cl)Cl` (stereo not drawn): the Potency was 39.8 µM (active) in assay [2]; 50.1 µM (active) in assay [3]; 50.1 µM (active) in [5]; 31.6 µM (active) in assay [15]; 50.1 µM (active) in [7]; 50.1 µM (active) in assay [9]. Besides, the Potency in assay [11] was 39.8 µM (active); in assay [13] it was 39.8 µM (active); in assay [14], 50.1 µM (active). Moreover, the Potency entry in assay [6] is “inactive”. For the same molecule, the molecule was called inactive in assay [8].

As to `C=CC(C)(O)CC/C=C(\C)CCC=C(C)C` (stereo not drawn), the Potency entry in [1] was “inactive”.

With `CC(=O)Nc1ccc(OC(=O)c2ccccc2O)cc1`, the Potency result in assay [1] was “inactive”.

Take `C[C@@](Cc1ccc(O)c(O)c1)(NN)C(=O)O`: the result in assay [16] and in [17] was inactive.
